TSHR antagonist: human thyrotropin receptor antagonism; P16473; TSHR-expressing cells, TSH-stimulated cAMP HTRF, 2 h; hits give low values; activity change, negative = inhibition, % at 11.5 µM; hit rate 0.2% among 330,000; AID 504810;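 active = activity change below a set negative limit, meaning inhibition stronger than a set level, cut at about -70% in these data; inconclusive = activity change between two set negative limits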
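Cell-based HTRF cAMP assay; TSHR cells + compound, TSH EC80 (4nM final), 2 h, 37 deg C. Lysis with anti-cAMP cryptate and cAMP-d2, 30 min RT, read 665/620 nm.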
ELG1 DNA repair: inhibitors of ELG1-dependent DNA repair in HEK293T cells; HEK293T ELG1-luciferase reporter, luminescence, 16 h; DNA damage induced by 5-fluorouridine; AID 504467; hit rate 2.3% among 330,000; Potency, µM (series often up to 46.1 µM), for inactives: at the highest dose activity change, negative = inhibition, most hits filed as inhibitors; also: potency is read from the fitted curve at half-maximal effect; nearly all actives have a fitted effect of over 55% in size
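In this reporter screen, reduction of luminescence relative to DMSO vehicle indicated activity. Compounds and 5-fluorouridine were added together to 2,000 cells per well, incubated for 16 hr at 37 °C, then developed with ONE-Glo.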
RORgamma inh: blocks mouse ROR gamma transcriptional activity | P51450 | Drosophila S2 Gal4-RORgamma UAS-luciferase reporter, 20 h | Potency, µM (series often up to 53.6 µM), for inactives: top-dose activity change, negative = inhibition, hits mostly inhibitors | hit rate 5.4% among 310,000 | AID 2551; also: potency is read from the fitted curve at half-maximal effect; nearly all actives have a fitted effect of over 60% in size
Target sequence (P51450 whole entry, looked up, the tested form may be a part): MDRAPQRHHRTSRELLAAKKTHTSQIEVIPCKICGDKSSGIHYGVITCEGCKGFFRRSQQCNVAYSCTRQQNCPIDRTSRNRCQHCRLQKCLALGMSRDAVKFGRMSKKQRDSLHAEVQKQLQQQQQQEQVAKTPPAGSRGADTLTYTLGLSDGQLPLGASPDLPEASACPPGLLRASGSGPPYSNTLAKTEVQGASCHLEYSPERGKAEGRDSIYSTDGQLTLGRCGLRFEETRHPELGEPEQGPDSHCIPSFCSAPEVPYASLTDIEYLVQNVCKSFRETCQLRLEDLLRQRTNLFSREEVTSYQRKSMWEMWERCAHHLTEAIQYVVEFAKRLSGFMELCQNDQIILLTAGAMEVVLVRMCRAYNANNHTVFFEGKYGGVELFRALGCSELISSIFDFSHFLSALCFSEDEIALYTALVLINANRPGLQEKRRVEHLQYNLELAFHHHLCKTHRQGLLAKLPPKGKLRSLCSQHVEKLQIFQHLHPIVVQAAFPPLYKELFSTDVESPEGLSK
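Using a luciferase readout, inhibitors were identified by reduced reporter activity in Drosophila cells coexpressing a copper-inducible Gal4–ROR gamma fusion and UAS-driven Photinus luciferase, incubated 20 hr after 700 uM copper sulfate.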
VP16 counter: Gal4-VP16 reporter inhibition counter-screen. Potency, µM (highest dose often 53.6 µM), for inactives: at the top dose activity, negative = inhibition, hits mostly inhibitors. hit rate 3.5% among 310,000. Drosophila S2 Gal4-VP16 UAS-luciferase, luminescence, 20 h;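 also: Gal4-VP16 expression switched on by copper sulfate through the metallothionein promoter; potency is read from the fitted curve at half-maximal effect; nearly all actives have a fitted effect of over 50% in size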
FBPA coupling cs: coupling enzyme interference in Giardia aldolase counter-screen | coupling enzyme system counterscreen, AmpLite Red fluorescence | activity change, negative = inhibition, % at 58.2 µM, hits read low | hit rate 0.67% among 290,000; in the data active = activity change below about -30%
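First, compound is pin-transferred into glyceraldehyde-3-phosphate coupling-enzyme reagent at 57.5 uM final and held 10 min at RT. Next, substrate, coupling system and AmpLite Red are added. After 20 min RT, fluorescence (525/598 nm) is read.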
* = called active by the depositor; ? = inconclusive; · = not tested or not shown; [ ] = another dose, or the depositor's remark. A selection: hits, their analogues and other compounds. The true share with any hit is near 8%. Unless noted, calls follow the shape of the dose curve; as a rule, active = well fitted curve in the direction sought with a large enough effect; inconclusive = small, poorly fitted or top-dose-only effect, or another doubt; inactive = no such curve, though single readings can be large; an effect the other way counts as inactive or inconclusive. % is scaled to controls: 0 for no effect and ±100 for the full control effect.

SMILES	TSHR antagonist	ELG1 DNA repair	RORgamma inh	VP16 counter	FBPA coupling cs
O=Cc1c[nH]c2cccc(OCc3ccccc3)c12	24.7	?	·	·	·
O=C(Nc1ccc(F)cc1)Nc1ccc(N2CCCC2)c(S(=O)(=O)Nc2ccccc2Cl)c1	-43.9	?	?	?	-1.1
CCOc1cc(NC(=S)NCC(C)C)c(OCC)cc1NC(=O)c1ccco1	-12.3	-16.9%	5.01µM*	7.94µM*	-0.8
CCNc1ncc2nc(-c3ccc(OC)cc3)c(=O)n(CCc3ccccc3)c2n1	·	·	-16.5%	5.5%	1.7
COc1ccc(-c2csc(Nc3ccc(S(N)(=O)=O)cc3)n2)cc1	-12.9	16.4µM*	41.4%	2.5%	2.8
O=C1CSC(c2cn(-c3ccccc3)nc2-c2cc3ccccc3o2)N1Cc1ccccc1 (stereo not given)	-3.1	?	0.7%	13.8%	-3.5
Fc1ccc(/C=N/n2c(-c3cccs3)n[nH]c2=S)cc1	-2.5	5.2%	2µM*	3.98µM*	4.7
C=CCN1C(=O)C(Cc2ccc(F)cc2)S/C1=N/N=C/c1cccs1 (stereo not given)	-26.7	-21.8%	-0.2%	9.7%	-0.4
Nc1nonc1-n1nnc(C(=O)N/N=C/c2ccc(Br)cc2)c1CSC1=NCCS1	-32.5	?	-124.5%	?	-2.8
COCCCNC(=S)Nc1c(C)cc(C)cc1C	8.4	7.7%	11.2µM*	?	-0.5
COc1ccc(S(=O)(=O)Nc2ccc(-n3cccc3)cc2)cc1	11.1	?	11.2µM*	11.2µM*	-2.3
O=C(N/N=C/c1cccc([N+](=O)[O-])c1O)C(O)(c1ccccc1)c1ccccc1	-5.5	-6.8%	0.708µM*	1.26µM*	0.7
COc1cccc(/C=N/n2c(-c3ccco3)nc3ccccc3c2=O)c1OC	20.4	5.17µM*	-1.0%	-11.7%	-2.4
COc1cc(CNC(=O)C2CCC(=O)N(C3CCCCCC3)C2)cc(OC)c1 (stereo not given)	1.5	3.4%	39.3%	-4.4%	0.0
COC(=O)c1cc(S(=O)(=O)N2CCN(c3ccc([N+](=O)[O-])cc3)CC2)c[nH]1	24.4	16.4µM*	?	-7.7%	-1.3
COc1ccc(CNC(=S)NCc2ccc(Cl)cc2)cc1OC	-22.5	-23.2%	?	22.4µM*	2.6
C=CCN(CC=C)S(=O)(=O)c1ccc(C(=O)Nc2nnc(COC)o2)cc1	2.3	?	2µM*	7.08µM*	12.1
FC(F)(F)c1ccccc1NC(=S)NC1CCN(Cc2ccccc2)CC1	-7.0	-12.5%	-14.6%	0.7%	-0.7
O=C(CCc1ccccc1)NC(=S)NCc1ccco1	-9.7	6.0%	7.94µM*	?	0.0
C[C@H]1CCC[C@]2(C)C[C@H]3OC(=O)C(CN4CCCCCC4)[C@H]3C=C12 (stereo not given in full)	-42.9	?	?	-23.4%	1.1
COc1ccc(OCC(=O)N/N=C(\C)CC(=O)Nc2ccc(OC)cc2[N+](=O)[O-])cc1	-1.7	8.0%	?	-12.5%	1.4
COc1ccc(S(=O)(=O)N2CCN(c3cnccn3)CC2)cc1OC	-16.7	-14.2%	·	·	·
CCCCn1c(N)c(-c2nc3ccccc3s2)c2c([N+](=O)[O-])nn(CC)c(=O)c21	-16.7	?	-0.4%	4.1%	0.0
CC12CC3CC(C)(C1)CC(C(=O)NCc1cccnc1)(C3)C2	-7.4	-6.1%	16.0%	-7.3%	-1.4
CCOC(=O)c1ccc(NC(=S)NCc2ccco2)cc1	-0.3	?	10µM*	-22.5%	-1.2
COc1ccccc1Cn1c(C)nc2ccccc21	-15.3	?	14.1µM*	?	-3.4
C=CCN=c1scc(-c2ccc3c(c2)NC(=O)CO3)n1/N=C(\C)c1ccccn1	-21.9	?	11.2µM*	?	-1.5
O=C(CN1CCCC1)Nc1sc2c(c1C(=O)Nc1ccc(Br)cc1)CCC2	-12.2	-3.7%	2µM*	3.55µM*	-2.1
CCCCNc1c(-c2cccc(-c3ccc(OC)cc3)c2)nc2ccc(C)cn12	-83.5*	3.16µM*	·	·	·

Source: PubChem BioAssay (National Center for Advancing Translational Sciences (NCATS))
